# Test results from PubChem BioAssay AID623944 (Vanderbilt Specialized Chemistry Center, 2012).
# Calls of active or inactive are those of the source. How the calls were made is not given here.
# Assay: PubChem AID 623944
# Conditions: Ricerca radioligand binding panel, % inhibition, at 10 µM, stronger effect = higher value
compound,measurement,setting,value
O=C(Nc1ccc(N(Cc2ccsc2)C(=O)Cn2nnc3ccccc32)cc1)C1CC1,inhibition,GABA-A flunitrazepam site inhibition,22%
same,inhibition,adenosine A3 binding inhibition,20%
same,inhibition,androgen receptor binding inhibition,42%
same,inhibition,,75% (inactive)
same,inhibition,cannabinoid CB1 binding inhibition,25%
same,inhibition,dopamine D2S binding inhibition,4%
same,inhibition,dopamine transporter binding inhibition,12%
same,inhibition,hERG binding inhibition,15%
same,inhibition,kappa opioid binding inhibition,20%
same,inhibition,muscarinic M1 binding inhibition,-7%
same,inhibition,norepinephrine transporter binding inhibition,18%
same,inhibition,serotonin transporter binding inhibition,-1%
same,inhibition,sigma receptor binding inhibition,42%
